An excerpt weighted towards active compounds, which were near 9.5% of everything screened.
Pf growth 48h – inhibits P. falciparum growth in the first generation, 48 h; Potency, µM (doses to about 28.7 µM), for the others: at the top dose activity change, negative = inhibition, hits mostly inhibitors; AID 504832; P. falciparum luciferase growth in erythrocytes, 48 h; actives 5.9% (n = 310,000); also: % is scaled to controls: 0 for no effect and ±100 for the full control effect
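A one-generation exposure of luciferase-tagged malaria parasites in RPMI 1640/Albumax erythrocyte culture, 37 C and 5% CO2. Inhibition is inferred from decreased luminescence after adding detection reagent.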
SARS PLP yeast – blocks SARS-CoV papain-like protease in a yeast assay; S. cerevisiae expressing SARS-CoV PLpro, growth rescue; Potency, µM (series often up to 32.9 µM), without a hit: at the highest dose activity, positive = growth rescue, usual class: activators; actives 0.19% (n = 330,000); AID 485353; calls by dose curve; also: 0% is about no effect; nearly all actives have a fitted effect of over 55% in size
RE007 growth inh – less growth of the S. pombe RE007 Vpr strain; Potency, µM (top dose mostly 92.2 µM), without a hit: at the top dose activity change, negative = less growth, hits mostly inhibitors; S. pombe RE007 Vpr strain, BacTiter-Glo ATP luminescence, 24 h; AID 651644; actives 0.21% (n = 360,000); active = well fitted falling curve with a large enough effect; inconclusive = small, poorly fitted or top-dose-only effect; inactive = no such curve, though single readings can be large or run the other way; also: % is scaled to controls: 0 for no effect and ±100 for the full control effect; nearly all actives have a fitted effect of over 50% in size
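Fission yeast strain RE007, carrying one chromosomally integrated HIV-1 vpr copy, was seeded at OD 0.01 in PMG+AL medium with 23 nL pinned compound. After 24 h at 30 °C and 99% humidity, viability was read by BacTiter-Glo luminescence.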
NS1 function inh – blocks influenza NS1 protein function; actives 0.4% (n = 270,000); AID 2326; Potency, µM (doses to about 46.1 µM), for the others: at the highest dose activity, positive = more growth; calls by dose curve; also: actives are rising curves; nearly all actives have a fitted effect of over 50% in size
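In this qHTS, NS1 from influenza A is expressed in budding yeast, where it slows growth. Cells are switched from glucose to 2% galactose medium (pH 6.0, -URA), treated with compound, and growth recovery is read at OD600.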
Pf growth 96h – P. falciparum growth inhibition at 96 hours; P. falciparum luciferase reporter growth, 96 h; AID 504834; actives 6.9% (n = 320,000); Potency, µM (titrated, usually from 28.7 µM), for the others: at the highest dose activity change, negative = inhibition, most hits filed as inhibitors; also: % is scaled to controls: 0 for no effect and ±100 for the full control effect
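Two parasite generations (96 h, 37 C, 5% CO2) of compound exposure in infected erythrocytes (0.05% parasitemia, 2% hematocrit). Luciferase-reporter P. falciparum; decreased luminescence indicates inhibited growth, aimed at apicoplast-acting delayed death.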
* = called active by the depositor; u = inconclusive; x = no result shown; [ ] = another dose, or the depositor's remark. Unless noted, calls follow the shape of the dose curve; as a rule, active = well fitted inhibition curve with a large enough effect; inconclusive = small, poorly fitted or top-dose-only effect, or another doubt; inactive = no such curve, though single readings can be large or run the other way. Potency is read from the fitted curve at half-maximal effect.

SMILES	Pf growth 48h	SARS PLP yeast	RE007 growth inh	NS1 function inh	Pf growth 96h
Cc1ccccc1-c1cc2nc(NCCN3CCNC3=O)n(C)c(=O)c2s1	x	x	30.6%	x	x
Cc1nnc(NC(=O)CSc2cn(Cc3ccccc3)c3ccccc23)s1	x	-5.7%	8.4%	3.3%	u
CCOc1ccc2c(c1)C(C)=CC(C)(C)N2S(=O)(=O)c1ccc(NC(C)=O)cc1	6.57µM*	4.6%	-2.7%	-11.8%	45.5%
N#CC1=C(N)N2C(=C(C#N)C1c1ccc(Br)cc1)Nc1ccccc12 (configuration not stated)	u	-9.6%	-4.2%	9.0%	9.28µM*
CCCn1c(/C=N/Nc2nc3ccccc3[nH]2)nc2ccccc21	1.85µM*	-49.7%	3.5%	-42.4%	4.15µM*
Cc1ccc(-c2csc(=Nc3cccnc3)n2CCCn2ccnc2)cc1C	10.4µM*	5.7%	-6.3%	20.2%	3.7µM*
O=C(NCCCN1CCOCC1)c1ccc(Sc2ccccc2Cl)c([N+](=O)[O-])c1	-14.0%	0.7%	9.8%	3.3%	u
CCS(=O)(=O)c1ccc2oc(SCC(=O)NCCc3ccc(OC)cc3)nc2c1	19.2%	0.1%	-2.1%	-4.6%	31.6%
COc1cc(C(=O)Nc2nccs2)ccc1OCc1c(C)noc1C	u	-11.9%	-1.3%	-4.8%	2.0%[5.75 µM]
CCN(CC)C(=O)Cn1c(=O)c2ccccc2n2c(=S)sc(-c3cccc(C)c3)c12	u	-13.6%	x	0.8%	2.08µM*
CC1(c2ccccc2)NC(=O)N(CC(=O)Nc2ccc(S(=O)(=O)NC3=NCCCCC3)cc2)C1=O (configuration not stated)	x	x	0.6%	x	x
CC1(C)Cc2c(C#N)c(SCC(=O)c3ccccc3)nc(N3CCOCC3)c2CS1	2.33µM*	2.8%	0.9%	29.3%	u
Cc1ccc(S(=O)(=O)Nc2cccc3cccnc23)c([N+](=O)[O-])c1	2.62µM*	-8.1%	1.1%	-18.9%	0.7%
Cc1c(C(=O)N2CCN(c3ccccc3)CC2)oc2c(Cl)cccc12	u	3.5%	-23.6%	x	u
C=CCN(Cc1ccc(Cl)s1)C(=O)c1cc(S(=O)(=O)N2CCOCC2)ccc1F	13.1µM*	-2.0%	-0.6%	x	u
Cc1cc2oc(=O)cc(CN3CCN(S(=O)(=O)/C=C/c4ccccc4)CC3)c2cc1C	10.4µM*	-22.7%	0.5%	u	u
COc1ccc(Cn2c(C3CC3)nc3ccc(NC(=O)C4CC4)cc3c2=O)cc1	233.2%	0.0%	23.5%	-30.8%	-10.7%
COc1ccc(CCC(=O)Nc2nnc(C(F)(F)F)s2)cc1	u	14.2%	-16.0%	-10.5%	14.7µM*
COc1ccc(NC(=O)CCN2CCCCC2)cc1	1.6%	2.9%	-0.9%	-2.4%	13.1µM*
CCCCN(C(=O)c1cc(-c2ccco2)nc2ccccc12)c1c(N)n(CCCC)c(=O)[nH]c1=O	u	-2.8%	-4.5%	x	u
Cc1ccc(Cn2c(N3CCCCCC3)nc3c2c(=O)[nH]c(=O)n3C)cc1	4.15µM*	0.1%	19.2%	-4.6%	x
CN1CCN(c2ccc(S(=O)(=O)N3CCOCC3)cc2NC(=O)COc2ccc(C#N)cc2)CC1	x	x	7.5%	x	x
C/C(=N\NC(=O)c1cc(C(C)(C)C)[nH]n1)C12CC3CC(CC(C3)C1)C2	2.62µM*	-0.2%	-7.6%	0.3%	51.4%
COc1ccccc1N1CCN(CCCNC(=O)Nc2ccccc2)CC1	11.7µM*	-2.0%	3.3%	-2.8%	u
COc1ccc(S(=O)(=O)Nc2ccc3c(c2)C(=O)N([C@H](C)CO)C[C@H](C)[C@@H](CN(C)C(=O)Nc2ccc(C(F)(F)F)cc2)OCCCC[C@H](C)O3)cc1	x	x	-23.1%	x	x
SMILES	Pf growth 48h	SARS PLP yeast	RE007 growth inh	NS1 function inh	Pf growth 96h
O=C(CCn1ccc2ccccc21)Nc1ccc(N2CCOCC2)cc1	13.1µM*	-0.4%	5.6%	11.7%	u
CC(=O)c1c(C)[nH]c(C(=O)CSc2nnc(-c3ccc(Cl)cc3)n2CC2CCCO2)c1C (configuration not stated)	x	11.4%	-2.2%	12.0%	5.86µM*
COc1ccc(C)cc1NC(=O)CSc1nnc(COc2ccc(Cl)cc2)n1Cc1ccco1	u	-20.3%	4.9%	-52.9%	u
O=[N+]([O-])c1ccc(NN=Cc2ccccc2)nc1	x	x	1.7%	x	x
O=C(Nc1ccc(CN2CCOCC2)cc1)c1ccc(-c2cccc([N+](=O)[O-])c2)o1	u	2.3%	0.1%	-1.9%	2.62µM*
COCCCN(C(=O)c1ccc2ccccc2n1)c1c(N)n(Cc2ccccc2)c(=O)[nH]c1=O	112.7%	-4.6%	-5.6%	x	108.9%
COc1ccc(OC)c(C2CC(c3c(-c4ccccc4)c4cc(Cl)ccc4[nH]c3=O)=NN2S(C)(=O)=O)c1 (configuration not stated)	9.28µM*	4.0%	-18.4%	19.8%	2.08µM*
CC(C)(C)C(=O)Nc1ccc(C(=O)NNC(=O)c2ccccc2)cc1	46.5%	-9.1%	8.0%	x	13.1µM*
COc1ccc(CN2CCN(S(=O)(=O)c3ccc(NC(C)=O)cc3)CC2)cc1OC	u	3.5%	-0.4%	1.7%	10.4µM*
Cc1cccc(N(C(=O)Cn2nnc(-c3ccccc3F)n2)C(C(=O)NC(C)(C)C)c2ccncc2)c1 (configuration not stated)	17.5%	0.9%	-3.8%	5.4%	9.6%
O=C(CN1CCN(c2ccc(O)cc2)CC1)Nc1cc(S(=O)(=O)N2CCCC2)ccc1Cl	9.28µM*	-0.6%	7.0%	x	u
COc1ccccc1NC(=O)N1CCN(CCc2ccccc2)CC1	4.15µM*	0.0%	6.0%	-2.2%	-3.6%
COc1ccccc1C(=O)NC(=S)Nc1ccccc1N1CCCC1	24.3%	-3.3%	x	19.5%	3.7µM*
O=C(O)c1cccc(N/N=C/c2sc(N3CCOCC3)nc2-c2ccccc2)c1	u	-2.3%	-18.9%	u	5.22µM*
O=C(Nc1cnn(Cc2ccc(Cl)cc2Cl)c1)c1cc(-c2cccs2)on1	u	-1.6%	-6.3%	-66.7%	u
CC(C)CCNC(=O)C(c1ccncc1)N(Cc1cccs1)C(=O)Cn1nnc(-c2ccc(F)cc2)n1 (configuration not stated)	14.7µM*	-9.9%	1.1%	-8.1%	61.7%
COC(=O)c1ccccc1NC(=O)NCc1ccccc1	u	-0.7%	1.7%	x	-11.6%
O=C(Nc1ccc(S(=O)(=O)N2CCOCC2)cc1)C1CCN(S(=O)(=O)c2ccccc2)CC1	u	-4.1%	0.0%	x	2.94µM*
CCCCCCCCCCCCCC(=O)OCC(COP(=O)([O-])OCC[N+](C)(C)C)OC(=O)CCCCCCCCCCCCC (configuration not stated)	8.9%	x	x	x	8.5%
N#CC(C(=S)Nc1ccccc1)c1nc2ccccc2[nH]1 (configuration not stated)	u	-1.7%	-9.7%	6.2%	4.65µM*
CC(C)=CCc1c(O)cc2oc3c(CC=C(C)C)c(O)c(O)c(CC=C(C)C)c3c(=O)c2c1O	13.1µM*	-5.6%	4.9%	-41.0%	3.6%
CCOc1ccc(C2CC(=O)NC(SC)=C2C#N)cc1 (configuration not stated)	x	-1.3%	-2.1%	2.2%	-23.2%

From PubChem BioAssay
